Source: PubChem BioAssay (EPA / NIEHS)
Calls of active or inactive are those of the source. Rule for the calls: active = hit-call score of the fitted dose curve at least 0.9, where 1 is the maximum; inactive = score below 0.9.

Read-out: Bcl-2 (BAX) gene, BAX (gene 581)
Experiment: LTEA_HepaRG_BAX: Life Technologies and Expression Analysis (LTEA) Assay for Bcl-2 (BAX) gene using HepaRG (AID 2283470)
Details: mRNA level, 48 h; actives raise or lower the signal
Experimental: LTEA_HepaRG is a cell based, multiplexed-readout assay that uses HepaRG, a human liver cell line, with measurements taken at 48 hours after chemical dosing on a 96-well plate.LTEA_HepaRG_BAX is one of 102 assay component(s) measured in the LTEA HepaRG cell culture assay. It is a marker of Cell proliferation, survival, death.Data from the assay component LTEA_HepaRG_BAX was analyzed into 1 endpoint. This assay endpoint, LTEA_HepaRG_BAX, was analyzed with bidirectional fitting relative to DMSO as the negative control and baseline of activity. Using a type of inducible reporter, measures of mRNA induction for gain or loss-of-signal activity can be used to understand regulation of transcription factor activity. To generalize the intended target to other relatable targets, this assay endpoint is annotated to the cell cycle intended target family, where the subfamily is Cell proliferation, survival, death.
A total of 1060 chemcials from the ToxCast library were tested in eight-point concentration-response experiments. Cell culture and cytotoxicity assays were conducted at Thermo Fisher Scientific's Custom Services facility (Madison, WI). A single lot of human HepaRG cells (Thermo Fisher Scientific, Frederick, MD) was used for the cell culture experiments. 96-well format collagen type I coated plates of human HepaRG cells were prepared using established methods. Briefly, cryopreserved HepaRG cells were thawed, plated at a density of approximately 100,000 cells/well in HepaRG Thaw, Plate, and General Purpose media (HPRG770, Thermo Fisher Scientific), and incubated for 48 hours. 0.5% DMSO was selected as vehicle control to balance the requisite need of DMSO in HepaRG cultures to maintain differentiation (for example, baseline metabolism, proportions of hepatocytes vs. cholangiocytes), while enabling further hepatic receptor pathway activation (for example, PXR and CAR) in response to chemical exposure. 48 hours after plating, the culture medium was replaced with HepaRG Serum-Free Incudtion Media. Cells were exposed to each test chemical in duplicate and maintained in CO2 incubators for another 48 hours. Chemical plates were thawed to room temperature and 200x concentrations of treatment groups were prepared. 8-point conentration-reponse curves were made with the highest exposure at 100 uM, followed by half-log dilutions, all in 0.5% DMSO. Each test plate contained variouse controls, induction positive controls (1mM phenobarbital), cytotoxicity positive controls ([…] aflatoxin B1), vehicle controls (0.5% DMSO), and total lysis controls (0.5% DMSO). Cell morphology images were taken using an Essen IncuCyte FLR automated microscope, with six 96-well plates imaged in about 24 minutes. Images were captured and exported and JPEG files. Spent culture media was transfered to black-well plates for the LDH assay, and remaining media was sorted at -80 C for later use. Cells were treated with RLT buffer and frozen until shipped for gene expression analysis. Total RNA was isolated from the cell suspension in 75 uL of Buffer RLT (Qiagen, Germantown, MD 20874) by Quintiles/Expression Analysis (Durham, NC) using a custom isolation procedure. Total RNA from each plate well was transferred to a preamplification plate. Fluidigm's 96.96 Dynamic ArrayTM (Fluidigm, Amsterdam, the Netherlands) technology was used for gene expression analyses by quantitative reverse transcription polymerase chain reaction (qRT-PCR, performed by Quintiles/Expression Analysis, Durham, NC)89. Standard TaqManTM Assays (Applied Biosystems/ThermoFisher Scientific, Foster City, CA) were used to assess the expression of 93 genes selected based on their selectivity and sensitivity to important hepatic receptors known to be modulated by environmental chemicals; importance in human hepatocyte functionality; and hepatotoxicity. […]

SMILES	outcome	AC50
C[C@]12CCC(=O)C[C@@H]1CC[C@@H]1[C@@H]2CC[C@]2(C)[C@@H](O)CC[C@@H]12	inactive	
CCOP(=S)(OCC)Oc1nc(Cl)c(Cl)cc1Cl	inactive	
O=C1C2(Cl)C3(Cl)C4(Cl)C(Cl)(Cl)C5(Cl)C3(Cl)C1(Cl)C5(Cl)C24Cl (stereo unspecified)		87.5 µM (active)
CC(C)(C)CC(C)(C)c1ccc(O)cc1	inactive	
CC(C)(c1ccccc1)c1ccc(O)c(C(C)(C)c2ccccc2)c1	inactive	
O=[N+]([O-])c1ccc(O)c([N+](=O)[O-])c1	inactive	
CCC(=O)C(CC(C)N(C)C)(c1ccccc1)c1ccccc1 (stereo unspecified)	inactive	
CCC(C)(C)c1ccc(O)c(C(C)(C)CC)c1	inactive	
O=c1[nH]c(=O)[nH]c(=O)[nH]1	inactive	
Cc1ccccc1N	inactive	
O=C(O)C(F)(F)C(F)(F)C(F)(F)C(F)(F)C(F)(F)C(F)(F)C(F)(F)C(F)(F)C(F)(F)C(F)(F)F	inactive	
ClCC(Cl)CCl		9.92 µM (active)
Oc1cccc2cccnc12	inactive	
COc1cc(-c2ccc(N)c(OC)c2)ccc1N	inactive	
O=C(O)C(Cl)(Cl)Cl	inactive	
ClC1(Cl)C2(Cl)C3(Cl)C4(Cl)C(Cl)(Cl)C5(Cl)C3(Cl)C1(Cl)C5(Cl)C24Cl (stereo unspecified)	inactive	

SMILES	outcome	AC50
CCOP(=S)(OCC)SCSP(=S)(OCC)OCC	inactive	
C[C@@H]1C[C@@H]([C@H](O)CC2CC(=O)NC(=O)C2)C(=O)[C@@H](C)C1		9.92 µM (active)
CC(=O)[O][Hg][c]1ccccc1		0.552 µM (active)
CCN1CCC2(CC1)COc1cc3c(cc12)N(C(=O)c1ccc(-c2ccc(-c4nnc(C)o4)cc2C)cc1)CC3	inactive	
O=C(Nc1ccc2[nH]ccc2c1)c1cc2cc(F)ccc2n1Cc1cccc(F)c1		19.2 µM (active)
CC(C)(C)c1cc(O)ccc1O	inactive	
O=C(O)C(F)(F)C(F)(F)C(F)(F)C(F)(F)C(F)(F)C(F)(F)F	inactive	
NC(=O)O	inactive	
Cn1sc(Cl)cc1=O	inactive	
CC12CC1(C)C(=O)N(c1cc(Cl)cc(Cl)c1)C2=O (stereo unspecified)	inactive	
CCCCCCCCc1ccc(O)cc1	inactive	
C=CC(=O)OCCCCCC(C)C	inactive	
C=C(C)C(=O)[O][Sn]([CH2]CCC)([CH2]CCC)[CH2]CCC		92.1 µM (active)
CN(C)N=O	inactive	
CC(C)(OO)c1ccccc1	inactive	
